In all, about 5,500 compounds went through this assay and about 2,000 (36%) were called active. Roughly 18% stayed inconclusive and do not appear here. No stated cut-off is given here; in the data, active means normalized growth mostly below about 0.91 (no sharp cut-off); inconclusive means no clear call, values can overlap the other calls; inactive means mostly above about 0.92. Some of the results follow.
Assay: chemical genetic growth profiling, strain panel (AID 1159580);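 further: tested at 20 µM; growth read once vehicle control cultures reached saturation at 30 °C; 1 = growth at the plate median or of vehicle wells; lower values mean less growth of the strain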
Details: S. cerevisiae deletion strains, growth OD

Measured: normalized growth

C[N+]1(C)C[C@H](O)[C@H](C(=O)[O-])C1
inactive: locus YAL013W, strain DEP1, active compounds read low 1.01 | locus YAL021C, strain ccr4, active compounds read low 0.996 | locus YAL026C, strain drs2, active compounds read low 1.03 | locus YAL030W, strain snc1, active compounds read low 1.01 | locus YBL061C, strain skt5, active compounds read low 1.01 | locus YBR009C, strain hhf1, active compounds read low 1.05 | locus YBR021W, strain FUR4, active compounds read low 1.01 | locus YBR023C, strain chs3, active compounds read low 1.02 | locus YBR171W, strain sec66, active compounds read low 1.03 | locus YBR229C, strain ROT2, active compounds read low 1.01 | locus YBR231C, strain swc5, active compounds read low 1.02 | locus YBR279W, strain paf1, active compounds read low 1.01 | locus YCL011C, strain gbp2, active compounds read low 1.02 | locus YCL016C, strain dcc1, active compounds read low 1.02 | locus YCL029C, strain bik1, active compounds read low 0.996 | locus YCL061C, strain MRC1, active compounds read low 1.02 | locus YCL069W, strain vba3, active compounds read low 1.01 | locus YCR088W, strain abp1, active compounds read low 1.01 | locus YDL005C, strain med2, active compounds read low 1.01 | locus YDL035C, strain GPR1, active compounds read low 1.01 | locus YDL040C, strain nat1, active compounds read low 1.01 | locus YDL074C, strain BRE1, active compounds read low 1.02 | locus YDL101C, strain DUN1, active compounds read low 1.02 | locus YDL134C, strain PPH21, active compounds read low 1.01 | locus YDL185W, strain tfp1, active compounds read low 0.995 | locus YDL192W, strain arf1, active compounds read low 1 | locus YDR001C, strain nth1, active compounds read low 1.01 | locus YDR069C, strain doa4, active compounds read low 1.03 | locus YDR101C, strain arx1, active compounds read low 0.988 | locus YDR137W, strain rgp1, active compounds read low 1.01 | locus YDR150W, strain NUM1, active compounds read low 1.01 | locus YDR159W, strain sac3, active compounds read low 1.02 | locus YDR162C, strain NBP2, active compounds read low 1.01 | locus YDR195W, strain ref2 1.03 | locus YDR297W, strain sur2, active compounds read low 1.01 | locus YDR318W, strain mcm21, active compounds read low 1.01 | locus YDR334W, strain swr1, active compounds read low 1.02 | locus YDR335W, strain msn5, active compounds read low 1.01 | locus YDR388W, active compounds read low 1.01 | locus YDR392W, strain spt3, active compounds read low 0.996 | locus YDR502C, strain sam2, active compounds read low 0.994 | locus YEL003W, strain gim4, active compounds read low 1.02 | locus YEL037C, strain rad23, active compounds read low 1.01 | locus YEL061C, strain CIN8 (second series), active compounds read low 1.01 | locus YEL061C, strain CIN8, active compounds read low 1 | locus YER015W, strain faa2, active compounds read low 1.01 | locus YER016W, strain bim1, active compounds read low 1.01 | locus YER110C, active compounds read low 0.992 | locus YER111C, strain swi4, active compounds read low 1.02 | locus YER155C, strain BEM2 (second series), active compounds read low 1.05 | locus YER155C, strain BEM2, active compounds read low 1 | locus YER167W, strain BCK2, active compounds read low 1.01 | locus YFR010W, strain ubp6, active compounds read low 1.02 | locus YGL078C, strain dbp3, active compounds read low 0.999 | locus YGL086W, strain mad1, active compounds read low 0.968 | locus YGL167C, strain pmr1, active compounds read low 1.02 | locus YGL173C, strain kem1, active compounds read low 1.02 | locus YGL227W, strain vid30, active compounds read low 1.01 | locus YGL240W, strain doc1, active compounds read low 1.04 | locus YGL248W, strain PDE1, active compounds read low 1.01 | locus YGL253W, strain hxk2, active compounds read low 1.03 | locus YGR078C, strain PAC10, active compounds read low 1.01 | locus YGR135W, strain pre9, active compounds read low 1 | locus YGR229C, strain SMI1, active compounds read low 1.01 | locus YGR252W, strain gcn5, active compounds read low 0.992 | locus YHR013C, strain ard1, active compounds read low 0.999 | locus YHR027C, strain rpn1, active compounds read low 1.01 | locus YHR030C, strain SLT2, active compounds read low 1.01 | locus YHR079C, strain IRE1 (second series), active compounds read low 1 | locus YHR094C, strain hxt1, active compounds read low 0.993 | locus YHR129C, strain ARP1, active compounds read low 1.01 | locus YHR142W, strain chs7, active compounds read low 0.98 | locus YHR200W, strain rpn10, active compounds read low 0.995 | locus YIL066C, strain RNR3, active compounds read low 1.01 | locus YIL073C, strain SPO22, active compounds read low 1.1 | locus YIL125W, strain kgd1, active compounds read low 0.996 | locus YIR030C, strain dcg1, active compounds read low 0.995 | locus YJL092W, strain hpr5, active compounds read low 1.01 | locus YJL095W, strain BCK1 (second series), active compounds read low 1.01 | locus YJL095W, strain BCK1, active compounds read low 1.01 | locus YJL115W, strain asf1, active compounds read low 1.02 | locus YJL129C, strain trk1, active compounds read low 1.01 | locus YJL134W, strain LCB3, active compounds read low 1 | locus YJL154C, strain vps35, active compounds read low 1.01 | locus YJL164C, strain tpk1, active compounds read low 1.01 | locus YJL166W, strain qcr8, active compounds read low 1.01 | locus YJL168C, strain set2, active compounds read low 1 | locus YJL187C, strain SWE1 (second series), active compounds read low 1.02 | locus YJL187C, strain SWE1, active compounds read low 1.01

From PubChem BioAssay AID1159580 (chemical genetic matrix, 2015)
